# Experimental data taken from ChEMBL document CHEMBL3988442, “University of Dundee, Small-Polar-MMV Screening Library” (2021).
# Screen size: about 66,000 compounds; about 960 (1.5%) showed an effect of 50% or more. This is one part of a sample in which strong results are shown more often than they occur.
# Tested on: Trypanosoma brucei
# Assay: Trypanosoma brucei 72 hour study
# Assay type: functional, organism-based
# Design: scale not given: in the data most compounds retested in dose-response had high values
compound,measurement,setting,value
COCC1CN(C(=O)Nc2cc(Cl)cc(Cl)c2)CCO1 (stereo not given),Percent Effect,"30.3 µM, […]",-16.88%
CCCC(=O)N(CCCN1CCOCC1)c1nc2c(C)ccc(Cl)c2s1.Cl,Percent Effect,"30.3 µM, […]",71.42%
Cc1ccc(CNCc2cccc3cccnc23)c(OC2CCOC2)c1 (stereo not given),Percent Effect,"30 µM, 30.03 µM",98.1%
Cl.Clc1ccccc1OCCc1cc(C2CCNC2)n[nH]1 (stereo not given),Percent Effect,"30.3 µM, […]",-6.852%
CCCC1c2cccn2CCN1C(=O)Cn1cnc2sc(C)cc2c1=O (stereo not given),Percent Effect,"30.3 µM, […]",-9.094%
Cc1occc1C(=O)NCC(=O)NCCCOc1ccc(F)cc1,Percent Effect,"30 µM, 30.03 µM",-42.11%
CCn1cc(-c2cc(-c3cc(CC(=O)O)cs3)nc(N)c2C#N)c(C)n1,Percent Effect,"30 µM, 30.03 µM",-31.42%
Cc1nc(CN2CCO[C@H]3[C@H](OCC(=O)N(C)C)CC[C@@H]32)cs1.O=C(O)C(F)(F)F,Percent Effect,"30 µM, 30.03 µM",-32.64%
Cc1csc(C(Cc2ccsc2)NC(=O)CN(C)Cc2ccccn2)n1.Cl (stereo not given),Percent Effect,"30.3 µM, […]",18.37%
Cc1nn(C)c(C)c1CCn1cncc1-c1ccc2c(c1)CC(C)N2C.Cl (stereo not given),Percent Effect,"30.3 µM, […]",26.67%
Cc1cccnc1NC(=O)C(C)Cn1nc(C(F)(F)F)cc1C (stereo not given),Percent Effect,"30 µM, 30.03 µM",53.66%
COc1ccccc1CNc1ncc(-c2cc(C)no2)c(C(C)C)n1,Percent Effect,"30.3 µM, […]",-4.15%
COc1ccc(CN2CCCCC2c2n[nH]cc2-c2cc(C)no2)cc1.Cl (stereo not given),Percent Effect,"30.3 µM, […]",57.52%
Nc1cc(C(=O)N2CCC(Oc3cccc(C(F)(F)F)c3)CC2)ccn1,Percent Effect,"30.3 µM, […]",19.92%
CCC1CN(C(=O)c2csc3nc(-c4ccc(Cl)cc4)cn23)CCN1 (stereo not given),Percent Effect,"30 µM, 30.03 µM",66.56%
CC(C)OCCCN(Cc1ccncc1)Cc1cc(F)ccc1F.Cl,Percent Effect,"30.3 µM, […]",-3.291%
CCc1noc(CS(=O)(=O)c2cccc(OC)c2)n1,Percent Effect,"30.3 µM, […]",-11.01%
CCc1nc(-c2cncnc2C2CCCNC2)no1.Cl (stereo not given),Percent Effect,"30.3 µM, […]",10%
COCCN1CCC(CNC(=O)c2cc(C)cc(C)c2)C1 (stereo not given),Percent Effect,"30 µM, 30.03 µM",28.41%
CCn1ccnc1C1CCN(Cc2cccc(C)n2)CC1,Percent Effect,"30 µM, 30.03 µM",-34.54%
CCN(CC)C1COc2c(cc(Br)c(C)c2C)C1=O (stereo not given),Percent Effect,"30.3 µM, […]",-8.815%
CCC(O)CN1CCN(C(=O)c2cnn(-c3ccccc3F)c2)CC1 (stereo not given),Percent Effect,"30 µM, 30.03 µM",22.96%
Cn1cnnc1S(=O)(=O)C1CCN(S(=O)(=O)c2ccc(F)c(Cl)c2)CC1,Percent Effect,"30 µM, 30.03 µM",73.39%
CC(C)(C)NC(=O)NC(=O)CNc1c(F)cccc1N1CCCC1,Percent Effect,"30 µM, 30.03 µM",-52.35%
CCOc1ccc(N2CCCN=C2NC(=O)c2cccc(OC)c2)cc1,Percent Effect,"30.3 µM, […]",-26.63%
CCOc1ccc([C@@H]2N[C@H](c3nccs3)Cc3ccsc32)cc1OC,Percent Effect,"30.3 µM, […]",10.72%
COCCn1cc(NC(=O)NCC(C)N2CCOCC2)cn1 (stereo not given),Percent Effect,"30.3 µM, […]",-22.83%
CC(C)c1nnc2ccc(N3CCC(C(=O)Nc4nccs4)CC3)nn12,Percent Effect,"30 µM, 30.03 µM",61.33%
CCCNC(=O)c1nn(CC)cc1NC(=O)c1cn(C)nc1C,Percent Effect,"30.3 µM, […]",26.24%
CC(C)CC(=O)NC[C@H]1CC[C@H](C(c2ccccn2)N(C)C)CC1 (stereo not given in full),Percent Effect,"30.3 µM, […]",-15.36%
CCc1cc(CN2CCCCC2c2ccc(F)cc2)on1 (stereo not given),Percent Effect,"30.3 µM, […]",-64.98%
CCNC(=O)NCCc1csc(N2CCCC2)n1,Percent Effect,"30 µM, 30.03 µM",-10.34%
CC(C)C(=O)N1CCCC2(C1)CN(c1nncs1)CCO2.O=C(O)C(F)(F)F (stereo not given),Percent Effect,"30.3 µM, […]",-91.97%
CO[C@H]1CN(C(C)C)C[C@@H]1NC(=O)Nc1ccc2oc(C)cc2c1,Percent Effect,"30 µM, 30.03 µM",-77.41%
Cl.Fc1cccc(F)c1Cn1c(C2CCNCC2)cc2cccnc21,Percent Effect,"30.3 µM, […]",90.9%
Cc1nc(-c2ncc(C(=O)NCCNc3ncccc3C)c(O)n2)cs1,Percent Effect,"30 µM, 30.03 µM",-1.041%
O=C(Nc1cccnc1)C1Cc2nc(-c3ccsc3)sc2N1CC1CC1.O=C(O)C(F)(F)F (stereo not given),Percent Effect,"30.3 µM, […]",60.89%
CN(C)CC1COCCN1C(=O)C1(c2cccs2)CCCC1.O=CO (stereo not given),Percent Effect,"30.3 µM, […]",99.83%
CCS(=O)(=O)N1CCC2(CC1)CN(CC1CCOC1)c1ccccc12.O=C(O)C(F)(F)F (stereo not given),Percent Effect,"30.3 µM, […]",14.83%
O=C(NCCCn1ccccc1=O)c1cnc(-c2ccsc2)s1,Percent Effect,"30 µM, 30.03 µM",22.57%
O=C(N1CCOCC1CO)C1(c2cccs2)CCCC1 (stereo not given),Percent Effect,"30.3 µM, […]",-27.69%
CC(C)(C)SCC(=O)NCCc1csc(N2CCCC2)n1,Percent Effect,"30 µM, 30.03 µM",-0.8864%
Cc1cc(NC(=O)Nc2ccc3c(ccn3CCN(C)C)c2)n(C)n1,Percent Effect,"30.3 µM, […]",55.17%
O=C(NCc1cnn(-c2ccc(F)cc2F)c1)C1CCCO1 (stereo not given),Percent Effect,"30 µM, 30.03 µM",6.462%
Cl.c1cnc2c(c1)cc(C1CCOCC1)n2CCN1CCOCC1,Percent Effect,"30.3 µM, […]",3.621%
Cc1ccc(C(=O)N2CCOCC2C(N)=O)c(F)c1 (stereo not given),Percent Effect,"30 µM, 30.03 µM",-8.01%
CC1(C)CNC(=O)c2nc(-c3ccccc3)[nH]c2C1,Percent Effect,"30 µM, 30.03 µM",-21.93%
COc1cccc(CN2CCCC2c2ccc[nH]2)c1 (stereo not given),Percent Effect,"30 µM, 30.03 µM",1.101%
CC(C)c1nc(CNC2CCN(S(C)(=O)=O)CC2)cs1,Percent Effect,"30.3 µM, […]",-4.773%
CC(C)Cn1ccc2c(NC(=O)c3n[nH]c4c3CCC4)cccc21,Percent Effect,"30 µM, 30.03 µM",8.967%
CCc1nc(C2CCCN2C(=O)c2cc[nH]n2)no1 (stereo not given),Percent Effect,10 µM,-9.958%
same,Percent Effect,"30.3 µM, […]",8.971%
O=C(NCc1ccco1)N1CCC(n2ccc(C(F)(F)F)n2)CC1,Percent Effect,"30 µM, 30.03 µM",-15.14%
O=C(O)C(F)(F)F.c1coc(CN2CC[C@H]3O[C@@H](COCC4CC4)CC[C@H]32)c1,Percent Effect,"30 µM, 30.03 µM",-38.88%
Cc1nc(CN2C(=O)CC[C@@H]3[C@H]2CCN3C2CCOCC2)cs1.O=C(O)C(F)(F)F,Percent Effect,"30 µM, 30.03 µM",-42.08%
CC(=O)N1CCC2(CC1)CCN(C(=O)c1cccc(C(F)(F)F)c1)C2,Percent Effect,"30 µM, 30.03 µM",38.42%
Cc1nccc(NCc2cncc3c2CCN(CC2CC2)C3)n1.Cl.Cl,Percent Effect,"30.3 µM, […]",-82.02%
COCCN1CCN(CCS(=O)(=O)c2cccc(OC)c2)CC1,Percent Effect,"30.3 µM, […]",-9.149%
COc1cccc(S(=O)(=O)CCN2CCN(CCO)CC2)c1,Percent Effect,"30.3 µM, […]",19.12%
COc1cccc(S(=O)(=O)CCN2CCN(CC(F)F)CC2)c1,Percent Effect,"30.3 µM, […]",100.9%
O=C(NCC1CC1)[C@@H]1CCO[C@@H]2CCN(Cc3ccsc3)C[C@H]21.O=C(O)C(F)(F)F,Percent Effect,"30.3 µM, […]",-183.8%
O=C1CC(c2cccc(O)c2)c2c(c(C(=O)O)cn2-c2ccccc2)N1 (stereo not given),Percent Effect,"30 µM, 30.03 µM",55.14%
O=C1CC(c2ccccc2)c2c(c(C(=O)O)cn2-c2ccccc2)N1 (stereo not given),Percent Effect,"30 µM, 30.03 µM",-0.2399%
O=C1CC(c2ccc(O)cc2)c2c(c(C(=O)O)cn2-c2ccccc2)N1 (stereo not given),Percent Effect,"30 µM, 30.03 µM",-5.69%
CC(=O)N1CCC2(CCN(C(=O)c3cccc(C(F)(F)F)c3)CC2)C1,Percent Effect,"30 µM, 30.03 µM",-21.66%
Cc1ccc(NC(=O)Cn2cc(I)cn2)cc1C,Percent Effect,"30 µM, 30.03 µM",-62.87%
CC(C)NC(=O)CCNC(=O)CCc1cc(Cl)cs1,Percent Effect,"30 µM, 30.03 µM",67.45%
CC(C)NC(=O)CCNC(=O)CCc1cc(Br)cs1,Percent Effect,"30 µM, 30.03 µM",-16.2%
COC(=O)CNC(=O)CCc1cc(Cl)cs1,Percent Effect,"30 µM, 30.03 µM",30.07%
CC(C)CN1C(=O)C2(CCN(Cc3ccc(F)cc3)C2)c2ccccc21 (stereo not given),Percent Effect,"30.3 µM, […]",100.2%
Cc1ccc(CN2CCC3(C2)C(=O)N(CC(C)C)c2ccccc23)s1 (stereo not given),Percent Effect,"30 µM, 30.03 µM",-8.12%
CC(C)CN1C(=O)C2(CCN(Cc3ccoc3)C2)c2ccccc21.O=C(O)C(F)(F)F (stereo not given),Percent Effect,"30.3 µM, […]",-10.51%
COCCN1CCC2(CC1)CC(NC(=O)COC)c1ccccc1O2.O=C(O)C(F)(F)F (stereo not given),Percent Effect,"30.3 µM, […]",-14.34%
CN(C)C(=O)c1n[nH]c2c1CN(CC1CCC1)C2.O=C(O)C(F)(F)F.O=C(O)C(F)(F)F,Percent Effect,"30.3 µM, […]",-41.36%
CC(C)CC(=O)N1C[C@@H]2CCN(c3ncccn3)C[C@@H]2C1.O=C(O)C(F)(F)F,Percent Effect,"30.3 µM, […]",-27.97%
Cc1cnc(C(=O)N2C[C@H]3CN(Cc4nccs4)C[C@H]3C2)cn1,Percent Effect,"30 µM, 30.03 µM",-50.26%
O=C(N1CCCC1)N1Cc2nccn2CC(COc2cccnc2)C1.O=C(O)C(F)(F)F (stereo not given),Percent Effect,"30.3 µM, […]",-5.824%
O=C(NCCNc1ccccn1)N1CCSCC1,Percent Effect,"30 µM, 30.03 µM",-32.01%
CC1(C)CN(C(=O)NCCc2ccn(-c3ccccc3)n2)CCO1,Percent Effect,"30 µM, 30.03 µM",-25.69%
O=C(NCCc1ccn(-c2ccccc2)n1)N1CCSCC1,Percent Effect,10 µM,92.88%
CCC(C(=O)NCCc1ccn(-c2ccccc2)n1)N1CCCC1=O (stereo not given),Percent Effect,"30 µM, 30.03 µM",-6.42%
O=C(NCc1nn(-c2ccccc2)c2c1CCC2)N1CCSCC1,Percent Effect,"30 µM, 30.03 µM",-15.48%
O=C(NCCc1ccn(-c2ccccc2)n1)N1CCC1,Percent Effect,"30 µM, 30.03 µM",105.4%
O=C(O)C(F)(F)F.c1csc(CN2C[C@H](OCC3CCOCC3)[C@H]3COC[C@H]32)n1,Percent Effect,"30.3 µM, […]",-15.06%
CS(=O)(=O)N1CC[C@H]2OCC[C@@]2(C(=O)NCCc2ccccn2)C1.O=C(O)C(F)(F)F,Percent Effect,"30.3 µM, […]",-43.43%
CC(C)(C)n1ncc(NCC(O)c2ccc(F)c(F)c2)c(Cl)c1=O (stereo not given),Percent Effect,"30 µM, 30.03 µM",-7.617%
CN(Cc1ccccn1)C(=O)[C@H]1CO[C@H]2CCN(CC3CC3)C[C@H]2C1.O=C(O)C(F)(F)F.O=C(O)C(F)(F)F,Percent Effect,"30.3 µM, […]",-96.69%
CNc1ncccc1C(=O)N1CCc2c(nc(N)[nH]c2=O)C1,Percent Effect,"30 µM, 30.03 µM",-10.23%
O=C(O)C(F)(F)F.O=C(O)C(F)(F)F.c1cncc(CN2CCc3c(nnn3CC3CC3)C2COCC2CC2)c1 (stereo not given),Percent Effect,"30 µM, 30.03 µM",26.56%
O=C(Nc1ccccc1)C1=CC2(CCNCC2)c2ccccc21,Percent Effect,"30.3 µM, […]",93.57%
O=C(C1=CC2(CCNCC2)c2ccccc21)N1CCCC1,Percent Effect,"30 µM, 30.03 µM",-13.07%
CC(=O)N1CCC2(C=C(C(=O)NC3CC3)c3ccccc32)CC1,Percent Effect,"30.3 µM, […]",3.653%
CC(=O)N1CCCC(c2ccc(Br)cn2)C1 (stereo not given),Percent Effect,"30.3 µM, […]",11.45%
CC(=O)N1CCCC(c2ccccn2)C1 (stereo not given),Percent Effect,"30.3 µM, […]",-37.51%
CC(=O)N1CCCC(c2ccc(Cc3ccccc3)cn2)C1 (stereo not given),Percent Effect,"30.3 µM, […]",98.95%
